Reference: PubChem BioAssay AID504332 (National Center for Advancing Translational Sciences (NCATS), 2011)
About 31,000 (8.9%) of roughly 350,000 compounds were called active. Not shown: some 15% with an inconclusive outcome. Calls follow the shape of the dose curve; as a rule, active = well fitted inhibition curve with a large enough effect; inconclusive = small, poorly fitted or top-dose-only effect; inactive = no such curve, though single readings can be large or run the other way. What follows is part of a selection rich in actives, with near analogues and random picks from the rest.

These compounds were tested against Histone-lysine N-methyltransferase EHMT2 (Homo sapiens) (UniProt Q96KQ7) (assay: qHTS Assay for Inhibitors of Histone Lysine Methyltransferase G9a). Details: G9a H3K9 monomethylation, AlphaScreen, 2 h; series mostly up to 59 µM; activity, negative = inhibition: at the top concentration.
Chain of Histone-lysine N-methyltransferase EHMT2 (Homo sapiens) (Q96KQ7 913-1193 limits assumed): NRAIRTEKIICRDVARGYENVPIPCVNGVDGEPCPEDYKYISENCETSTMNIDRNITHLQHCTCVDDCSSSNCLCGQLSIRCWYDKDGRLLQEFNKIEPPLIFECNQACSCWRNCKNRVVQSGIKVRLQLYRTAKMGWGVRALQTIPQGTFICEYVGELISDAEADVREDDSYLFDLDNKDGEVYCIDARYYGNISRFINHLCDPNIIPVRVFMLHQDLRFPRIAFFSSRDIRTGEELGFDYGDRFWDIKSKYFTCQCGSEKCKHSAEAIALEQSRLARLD
How it was run: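 Quantitative HTS format: methyltransferase activity on a biotin-tagged H3K9 peptide is measured by AlphaScreen, using a rabbit anti-monomethyl-H3K9 antibody with streptavidin donor and anti-IgG acceptor beads. Final levels are 20 nM enzyme, 500 nM peptide, 20 uM SAM; 2 h RT.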
% is scaled to controls: 0 for no effect and ±100 for the full control effect; potency is read from the fitted curve at half-maximal effect.
Also: nearly all actives have a fitted effect of over 75% in size.

Structure (SMILES) | activity, negative = inhibition | Potency
O=C(N1CCOCC1)N1CCOCC1 | 9.64% (inactive) | 
Cc1ccc2nc(N3CCN(c4cccc(Cl)c4)CC3)c3nnnn3c2c1 | 27.6% (inactive) | 
COC(=O)[C@@]12CCCN1[C@H](c1ccc(-c3ccc(F)cc3)c(OC)c1)[C@H]1C(=O)N(C)C(=O)[C@H]12 | 17.2% [at 2.33 µM] (inactive) | 
C=CCOc1cccc(CNn2cn[nH]c2=S)c1 | 24.4% [at 0.0925 µM] (inactive) | 
COCCCNc1nc2c(-c3cccc(C)c3)nnn2c2ccc(Cl)cc12 | 3.35% [at 0.501 µM] (inactive) | 
COc1ccc(Br)cc1C1CC(=O)Nc2c1c(C)nn2-c1nc(C)cc(C)n1 (stereo not drawn) | -45.2% (inactive) | 
O=C(N/N=C/c1ccc([N+](=O)[O-])cc1)c1c[nH]c2ccccc12 | -27.9% [at 102 µM] (inactive) | 
CC1(C)Cc2c(sc(NC(=O)C(=O)N3CCOCC3)c2C#N)CO1 |  | 35.5 µM (active)
CCOC(=O)C(C)N(c1ccccc1Cl)S(C)(=O)=O (stereo not drawn) | 25.6% [at 12.7 µM] (inactive) | 
Nc1c(N(Cc2ccco2)C(=O)c2cccc(F)c2)c(=O)[nH]c(=O)n1Cc1ccccc1 | -3.15% [at 12.7 µM] (inactive) | 
CCOCCn1c(-c2ccccc2)nc2ccccc21 | 17.2% [at 102 µM] (inactive) | 
O=C(COc1ccccc1)N1CCc2ccccc2C1 | -42.6% [at 102 µM] (inactive) | 
COc1ccccc1CN1CCN(C(c2ccccc2)c2ccccc2)CC1 |  | 10 µM (active)
CCOC(=O)N1CCc2c(sc(NCc3cccc(F)c3)c2C(=O)Nc2ccccc2OCC)C1 |  | 1.41 µM (active)
C=CCn1c(CCc2ccc(OC(C)C)cc2)n[nH]c1=S | 9.89% [at 102 µM] (inactive) | 
O=C(CN1CCOC1=O)N1CCCC(Nc2ccc(F)c(F)c2)C1 (stereo not drawn) | 10.1% (inactive) | 
CC12CCC(=O)N1C(C(=O)Nc1ccc(F)c(F)c1F)CS2 (stereo not drawn) | 13.3% [at 12.7 µM] (inactive) | 
CCCC(=O)Nc1ccc2oc(-c3ccc(O)c(Br)c3)nc2c1 | -0.852% (inactive) | 
CCOc1ccc(CCNC(=O)COC(=O)c2ccc(F)c(S(=O)(=O)N3CCOCC3)c2)cc1OCC | -4.3% [at 0.501 µM] (inactive) | 
O=C(CCSCc1cccc(F)c1)NCc1ccccc1 | -6.15% (inactive) | 
Cc1cc(C(=O)Nc2cccc(C(F)(F)F)c2)c2c(C)nn(-c3cccc(F)c3)c2n1 | 5.99% (inactive) | 
Cc1cccc(C(=O)Nc2ccccc2-c2nnn(CC(=O)Nc3ccc4c(c3)OCCO4)n2)c1 | 48.1% [at 12.7 µM] (inactive) | 
COc1cc(Cl)c(NC(=O)C(NS(=O)(=O)c2cccs2)C(C)C)c(OC)c1 (stereo not drawn) | 10.2% (inactive) | 
CC(=O)NCCC(=O)Nc1cc(S(=O)(=O)N2CCOCC2)ccc1N1CCOCC1 | -0.39% [at 102 µM] (inactive) | 

Structure (SMILES) | activity, negative = inhibition | Potency
O=C1[C@H]2[C@@H](c3ccc(Cl)cc3)N3C(=O)N(c4cccc(F)c4)C(=O)[C@@]3(Cc3ccccc3)[C@H]2C(=O)N1C1CCCCC1 | -8.78% [at 2.33 µM] (inactive) | 
Cc1oc2cc(Br)c(O)c(Br)c2c1C(=O)c1ccccc1 |  | 44.7 µM (active)
CC(C)c1nnc(NC(=O)C2CC(=O)N(CCc3ccc(F)cc3)C2)s1 (stereo not drawn) | -20.7% [at 102 µM] (inactive) | 
CC(=O)c1c(C)n(-c2ccc(N(C)C)cc2)c2ccc(OCC(N)=O)cc12 |  | 50.1 µM (active)
COc1ccccc1OCCCn1c(-c2ccc(Cl)cc2)nc2ccccc2c1=O | 1.97% (inactive) | 
CCOc1ccc(C(=O)Nc2ccc3nc4c(c(Nc5ccccc5OC)c3c2)CCCC4)cc1 | -44% (inactive) | 
COc1ccccc1CNc1nc(-c2c(C)noc2C)nc2ccccc12 | -6.92% [at 0.501 µM] (inactive) | 
CCCCn1c(N)c(N(CCC(C)C)C(=O)COC(=O)c2cccnc2OCC)c(=O)[nH]c1=O | 10.4% (inactive) | 
CCCCC(CC)CNC(=O)C(=O)C1C(=O)Nc2ccccc21 (stereo not drawn) |  | 44.7 µM (active)
CCN(CC)CCN(C(=O)c1cc(Cl)sc1Cl)c1nc2cc3c(cc2s1)OCO3 |  | 50.1 µM (active)
CC(C)CCN1CCC(C)(NC(=O)c2ccccc2)C1=O (stereo not drawn) | -0.393% [at 0.501 µM] (inactive) | 
Cc1c(NC(=O)Cc2ccccc2)cccc1-c1nc2cccnc2s1 | -27.2% (inactive) | 
COC(=O)c1sc2ncccc2c1-n1c(C)ccc1C | -7.5% (inactive) | 
Cc1ccc(CS(=O)(=O)c2ncc(Cl)c(C(=O)Nc3nnc(C)s3)n2)cc1 |  | 14.1 µM (active)
Cc1ccc(OCCCC(=O)Nc2ccc3c(c2)OCCO3)cc1 | -14.7% (inactive) | 
Cc1ccccc1CN1CCN(CC(=O)NCc2ccccn2)C1=O | 5.93% (inactive) | 
Cc1ccc(-n2c(CNc3ccc(F)cc3)nnc2SCC(=O)N2CCOCC2)cc1 | -3.9% (inactive) | 
CCOC(=O)c1c(-c2ccc(OC)cc2)oc2ccc(OCc3ccc(C(=O)OC)cc3)cc12 | 58.2% (inactive) | 
O=C(CCC1N=C2c3ccccc3N=C(SCc3ccccc3F)N2C1=O)NCCc1ccccc1 (stereo not drawn) | -4.93% (inactive) | 
O=C(CNC(=O)c1ccccc1Br)NNC(=O)c1cccs1 | 7.12% [at 102 µM] (inactive) | 
O=C(NC1CC(=O)N(c2ccc(Cl)cc2)C1)C1CCCC1 (stereo not drawn) | 12% (inactive) | 
Cc1cc(NC(=O)COc2ccc([N+](=O)[O-])cc2)no1 | -2.93% [at 12.7 µM] (inactive) | 
Cc1ccc(NC(=O)C(c2ccccc2)N2CCN(C(=O)c3ccco3)CC2)cc1 (stereo not drawn) | -37.3% [at 12.7 µM] (inactive) | 
O=S1(=O)CCN(Cc2ccccc2Cl)CC1 | -11.6% [at 102 µM] (inactive) | 

Structure (SMILES) | activity, negative = inhibition | Potency
C[C@H](NC(=O)c1ccccc1)C(=O)OCC(=O)c1c[nH]c2ccccc12 | -6.84% (inactive) | 
CCN(CC(=O)Nc1c(F)cccc1F)C(=O)c1ccc(-c2ccccc2)cc1 | 15% [at 102 µM] (inactive) | 
O=C(O)c1ccccc1C(=O)NC1=NN(c2ccccc2)CC1 |  | 39.8 µM (active)
COc1ccc2c(C)cc(SCC(=O)NCC3CCCO3)nc2c1 (stereo not drawn) | 17.7% [at 2.33 µM] (inactive) | 
CC(=O)Nc1cccc(NC(=O)c2c(-c3ccccc3)noc2C)c1 | 10.1% [at 12.7 µM] (inactive) | 
CCC(NC(=O)C1CCCC1)c1ccc(C)cc1 (stereo not drawn) | 32.5% [at 102 µM] (inactive) | 
Cc1ccc(NC(=O)CCCNC(=O)c2ccc(Cl)cc2)cc1S(=O)(=O)N1CCOCC1 | -11.6% (inactive) | 
Cc1cc(N2C(=O)C(=O)/C(=C(/O)c3ccc(Cl)cc3)C2c2cccc(Br)c2)no1 (stereo not drawn) | -2.11% (inactive) | 
CCCOc1ccc(C2=CSC3=NCCN23)cc1Cl | -12.4% [at 102 µM] (inactive) | 
CCCCN(CC)C(=O)c1ccc2c(c1)OCO2 | -0.485% (inactive) | 
COC(=O)c1c(NC(=O)CCCOc2ccccc2)sc2c1CCC(C)C2 (stereo not drawn) | 45% (inactive) | 
Cc1ccc(C(=O)NCCNC(=O)c2ccccc2)cc1 | 26.4% (inactive) | 
O=C(c1cccc(F)c1)N1CCN(c2ccc([N+](=O)[O-])c(N3CCCCC3)c2)CC1 | 21.2% [at 0.501 µM] (inactive) | 
CCCc1ccc(-c2csc(NC(=O)Cc3cccs3)n2)cc1 | -17.3% [at 102 µM] (inactive) | 
COc1ccc(-c2ccc(CCC(=O)O)n2-c2ccc(O)cc2)cc1 |  | 31.6 µM (active)
Cc1ccc(-n2nc(-c3ccco3)cc2C(=O)NCc2cccnc2)cc1 |  | 2.51 µM (active)
CCCC(=O)Nc1cc2nn(-c3ccccc3)nc2cc1C | 6.98% (inactive) | 
Cc1nnc(NC(=O)CSc2nc3c([nH]c4ccccc43)c(=O)n2-c2cccc(Cl)c2)s1 | 6.79% (inactive) | 
O=C(CSCc1cnn(-c2ccccc2)c1-n1cccc1)NCc1ccc(Cl)cc1 | -27.5% (inactive) | 
O=C(NC(=S)Nc1ccccc1C(=O)O)c1ccc(-c2ccc(Br)cc2)o1 |  | 22.4 µM (active)
COCCNS(=O)(=O)c1cc(-c2nn3c(C)nnc3c3ccccc23)ccc1C | -0.274% (inactive) | 
COc1ccc(NS(=O)(=O)c2ccc(C)c(C(=O)NCC(c3cccs3)N3CCOCC3)c2)cc1 (stereo not drawn) | -6.36% [at 102 µM] (inactive) | 
CNC(=O)c1c(NC(NC(=O)c2ccco2)C(=O)c2ccc(Cl)cc2)sc2c1CCCC2 (stereo not drawn) |  | 11.2 µM (active)
CCS(=O)(=O)N1CCc2cc(C(=O)NCc3ccc(OC)cc3)ccc21 | -45% (inactive) | 

Structure (SMILES) | activity, negative = inhibition | Potency
O=C(Nc1nnc(SCc2c(Cl)cccc2Cl)s1)C1CCCO1 (stereo not drawn) | 47.8% [at 12.7 µM] (inactive) | 
CCOc1ccc(/C=C(\C#N)c2nc3ccccc3c(=O)[nH]2)cc1OC | 2.72% (inactive) | 
CN1CCN(C(CNC(=O)c2ccccc2F)c2ccc3c(c2)OCO3)CC1 (stereo not drawn) | -31.5% (inactive) | 
CCN1CCN(CC(=O)Nc2sc3c(c2C#N)CCC3)CC1 |  | 70.8 µM (active)
CCC(c1nnnn1Cc1ccccc1)N(Cc1cc2cc(OC)ccc2[nH]c1=O)CC1CCCO1 (stereo not drawn) | -31.1% [at 12.7 µM] (inactive) | 
O=C(Cn1c(=O)nc(-c2ccccc2)c2cc(Cl)ccc21)NCc1ccc(Cl)cc1 | -4.4% (inactive) | 
COc1cccc(C2=CC(=O)C[C@H](c3ccc(OC)c(OC)c3)C2)c1 | -2.09% [at 2.33 µM] (inactive) | 
COc1ccc(N(CC(=O)NCCc2ccc(Cl)cc2)S(=O)(=O)c2c(C)nn(C)c2C)cc1 | 1.32% (inactive) | 
COc1cc(OC)c(NC(=O)c2cnc(N3CCCC3)nc2C)cc1Cl | -4.36% [at 12.7 µM] (inactive) | 
COc1cccc(-c2nc(S(=O)(=O)c3ccc(C)cc3)c(NCc3ccccc3)o2)c1 | -39.8% (inactive) | 
CCOc1ccc(CNC(=O)Cn2cc3c(n2)-c2c(oc(C(=O)N4CCCC4)c2C)CC3)cc1 | -35.9% (inactive) | 
CCc1ccc(Oc2coc3cc(O)ccc3c2=O)cc1 | 13.5% [at 102 µM] (inactive) | 
Cc1ccc(N2CC(c3nnc(Cc4ccccc4Cl)o3)CC2=O)cc1 (stereo not drawn) | -22.7% (inactive) | 
CCOc1ccc2[nH]c(=O)c(CN(Cc3nnnn3Cc3ccccc3)CC3CCCO3)cc2c1 (stereo not drawn) | -25.1% [at 102 µM] (inactive) | 
Cn1c(=O)cc(OCC(=O)N2CCN(c3ccccc3)CC2)c2ccccc21 | 3.66% (inactive) | 
O=S(=O)(NCC1OCCc2ccccc21)c1ccccc1 (stereo not drawn) | -24.8% [at 2.33 µM] (inactive) | 
COc1ccc2oc(=O)c(C(=O)N3CCN(c4ccccc4F)CC3)cc2c1 | 21.4% [at 12.7 µM] (inactive) | 
Cc1ccc(NC(=O)c2csc3c2CCCC3)cc1 | 1.14% [at 102 µM] (inactive) | 
COCCn1c(SC(C)C(=O)NC2CC2)nnc1-c1cccc(C)c1 (stereo not drawn) |  | 28.2 µM (active)
Cc1nnc(SCC(=O)NNC(=O)c2ccc(Cl)cc2)n1CC1CCCO1 (stereo not drawn) |  | 35.5 µM (active)
Cc1ccc(C)n1-c1nnc(N2CCC(C(=O)NCc3ccc(F)cc3)CC2)s1 | 4.77% (inactive) | 
